# Screening results: PubChem BioAssay, National Center for Advancing Translational Sciences (NCATS)
# Rows were chosen to be rich in hits. Some 6.1% of all compounds tested hit in one or more screens of this group.
# GBA mod: Glucocerebrosidase; purified enzyme, resorufin glucoside fluorescence (screen aimed at inhibitors), 20 min; Potency, µM; 1.1% of 48,000 active; in the data active = potency below about 15 µM; inconclusive = mostly about 16 µM to 33 µM;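 note: the screen sought inhibitors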
#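 Normal human glucocerebrosidase (0.2 nM final) was assayed with resorufin β-D-glucopyranoside (30 uM final) in 50mM citric acid/KH2PO4, 10mM sodium taurocholate, 0.01% tween-20, pH 5.9. Compounds were titrated; fluorescence (Ex 548, Em 600) read after 20 min at RT.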
# ERK AVP inh: qHTS Assay for Inhibitors of the ERK Signaling Pathway using a Homogeneous Screening Assay | 0.99% of 72,000 active | HEK293-V1b, vasopressin-stimulated pERK AlphaScreen | Potency, µM (top dose mostly 57.5 µM), hits mostly inhibitors; note: nearly all actives have a fitted effect of over 55% in size
#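 HEK293 cells stably expressing V1b receptor, seeded overnight in 1% FBS, were treated with compounds for 30 min at 37C, then stimulated 5 min with 25 nM vasopressin; phospho-ERK read by AlphaScreen SureFire after lysis.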
# HEK293 cAMP ctrl: qHTS Assay for Agonists of the Thyroid Stimulating Hormone Receptor: Activators of Intracellular cAMP Concentrations in Parental HEK 293 | parental HEK293 CNG cAMP sensor, membrane potential fluorescence | Potency, µM (series often up to 57.1 µM), most hits filed as activators | 2.5% of 73,000 active | AID 938, 2007; note: nearly all actives have a fitted effect of over 55% in size
#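 Counterscreen for endogenous-receptor signalling: CNG-channel HEK 293 cells report cAMP rise by membrane depolarization. After 60 min dye equilibration with 100 uM RO 20-1724, compounds incubated 30 min before bottom-read fluorescence at 590 nm.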
# TSHR ag: qHTS Assay for Agonists of the Thyroid Stimulating Hormone Receptor | Potency, µM (series often up to 57.1 µM), usual class: activators | 0.48% of 73,000 active | HEK293-CNG-TSHR cells (CNG channel as cAMP sensor), membrane potential dye, cAMP | AID 926, 2007; active = well fitted activation curve with a large enough effect in the main read-out, with a control signal flat, not every such curve was filed as active; inconclusive = small, poorly fitted or top-dose-only effect, or a change in a side signal; inactive = no such curve, though single readings can be large or run the other way; reference of the percent scale not stated here;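 note: the control signal comes from parental cells without the receptor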
#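 HEK 293 cells stably expressing TSHR and a modified CNG channel, with CNG-only parental cells as counterscreen, were preloaded 60 min at room temperature with membrane potential dye containing 100 uM RO 20-1724. Compound exposure was 30 min, and depolarization was read as fluorescence at 590 nm.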
# FLuc inh: qHTS Assay for Inhibitors of Firefly Luciferase; Luciferin 4-monooxygenase (Photinus pyralis), P08659; purified firefly luciferase, luminescence, 8 min; Potency, µM (top dose mostly 57.1 µM), hits mostly inhibitors; 2.2% of 72,000 active; note: nearly all actives have a fitted effect of over 40% in size
# Target sequence (P08659 whole entry, looked up): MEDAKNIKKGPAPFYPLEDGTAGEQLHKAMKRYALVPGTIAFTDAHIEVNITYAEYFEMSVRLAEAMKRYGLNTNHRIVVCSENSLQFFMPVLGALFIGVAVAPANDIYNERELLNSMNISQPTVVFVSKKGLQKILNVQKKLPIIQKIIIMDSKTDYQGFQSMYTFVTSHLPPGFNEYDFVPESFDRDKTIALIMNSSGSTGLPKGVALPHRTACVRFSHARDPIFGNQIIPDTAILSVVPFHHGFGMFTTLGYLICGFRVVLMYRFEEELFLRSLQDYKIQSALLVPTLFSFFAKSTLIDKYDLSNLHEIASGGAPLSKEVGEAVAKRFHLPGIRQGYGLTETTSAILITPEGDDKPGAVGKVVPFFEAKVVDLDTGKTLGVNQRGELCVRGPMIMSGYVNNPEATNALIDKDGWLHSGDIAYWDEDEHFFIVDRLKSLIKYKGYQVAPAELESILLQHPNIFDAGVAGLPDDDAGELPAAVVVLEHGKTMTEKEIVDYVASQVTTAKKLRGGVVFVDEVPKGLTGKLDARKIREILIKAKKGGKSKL
#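 Firefly luciferase (PKLight detection mix) with 10 uM ATP in pH 7.2 imidazole buffer (KCl, MgCl2, Tween 20, BSA). Compounds tested across a concentration series (qHTS). Luminescence read after 8 min at ambient temperature.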
# Bst PK mod: Pyruvate Kinase; purified pyruvate kinase, luminescence ATP production; ribose 5-phosphate activator present at AC10; Potency, µM; 1.2% of 51,000 active; in the data active = potency below about 11 µM; inconclusive = mostly about 12 µM to 25 µM;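 the screen sought inhibitors and activators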
# Hits are given with their value; n = inactive; u = inconclusive; x = not tested or not shown; [ ] = remark or other dose. Unless noted, calls come from the whole dose curve; as a rule, active = well fitted curve in the direction sought with a large enough effect; inconclusive = small, poorly fitted or top-dose-only effect, or another doubt; inactive = no such curve, though single readings can be large; an effect the other way counts as inactive or inconclusive.
SMILES,GBA mod,ERK AVP inh,HEK293 cAMP ctrl,TSHR ag,FLuc inh,Bst PK mod
CN(Cc1ccco1)c1ccnc(-c2cccc(C#N)c2)n1,x,n,n,n,n[2.29 µM],x
Nc1nnc(N2CCc3ccccc32)s1,x,15.8µM,n,n,u,x
COc1ccc(C(=O)NC2CCN(S(=O)(=O)Cc3ccccc3)CC2)c(OC)c1,n,n,10µM,u,n,n
CCn1c(/N=C/c2c[nH]c3ccccc23)nc2ccccc21,u,n,n,n,3.98µM,2.69
Nc1ncnc2c1ncn2[C@@H]1O[C@H](COP(=O)(O)O)[C@@H](O)[C@@H]1O,x,n,n,n,n,x
CCCN(Cc1cc2cc(C)ccc2[nH]c1=O)S(C)(=O)=O,n,n,n,5µM,n,n
COC(=O)c1cc2sccc2n1CC(=O)Nc1cccc(SC)c1,x,n,25.1µM,u,n,n
CC1=CC(=O)C2=C(C)CC[C@@H]3[C@H](OC(=O)[C@H]3C)[C@H]12,x,x,n,n,n[11.4 µM],x
O=C(NC1CC1)c1ccc(-c2nc3ccccc3s2)s1,n,n,n,n,1.6µM,0.8
CC(C)[C@@H](CC(=O)N[C@@H]1CCCC[C@H]1C(=O)N[C@H](CC(=O)N[C@@H](CCC(=O)O)CC(=O)O)Cc1ccccc1)NC(=O)C[C@H](Cc1c[nH]c2ccccc12)NC(=O)[C@@H]1CCCC[C@H]1N,x,x,n,n,x,x
Cc1[nH]n(-c2ccc(S(=O)(=O)O)cc2)c(=O)c1N=Nc1ccccc1,x,n[11.5 µM],n[11.4 µM],n[11.4 µM],n[11.4 µM],x
COc1ccc(COC(=O)N/N=C2/C[C@@H](O)[C@@H](O)[C@@H]3[C@@H]4C(=O)N(Cc5ccc6c(c5)OCO6)C(=O)[C@H]4CC[C@@H]23)cc1,x,n[11.5 µM],n[11.4 µM],n[11.4 µM],n[11.4 µM],x
CCOc1ccc2c(c1)sc(=NC(=O)C1CC1)n2C,x,n,n,n[11.4 µM],13µM,n
CCOC(=O)c1cc(NC(=O)NCc2ccco2)c(C)nc1C,n,n,n[2.29 µM],10µM,n,n
COc1cccc(-c2noc(-c3cccs3)n2)c1,x,n,n,n,10µM,u
CC1CC(C)CN(C(=O)COC(=O)c2cc3ccccc3cc2O)C1 (stereo not given),n,n,32µM,u,n,n
C[C@H]1[C@H]2CC[C@H]3C4CC=C5C[C@@H](N(C)C)CC[C@]5(C)C4CC[C@]23CN1C (stereo not given in full),x,n,x,x,x,x
Cc1nc(NCc2ccco2)c2c3c(sc2n1)CCC3,n,u,16µM,u,n,x
O=C(O)CN(CC(=O)O)c1ccccc1,x,n[11.5 µM],u,u,n[11.4 µM],x
O=C(O)CCSc1nc2ccccc2n1CCOc1ccccc1,x,u,n,n,n,x
Cc1ccc(-c2nc(C#N)c(NCc3ccco3)o2)cc1,n,n,n,n,n,n
COc1cccc(O)c1O,x,n,x,x,x,x
O=C(c1ccco1)N1CCC2(CC1)CN(C(c1ccccc1)c1ccccc1)C2,x,n,u,u,n[11.4 µM],x
Nc1ccc(C(=O)C[C@H](N)C(=O)O)cc1O,x,n[11.5 µM],n[11.4 µM],n[11.4 µM],n[11.4 µM],x
CC(C)Cn1c(N)c(C(=O)COC(=O)c2cc(-c3ccccc3)nc3ccccc23)c(=O)n(C)c1=O,x,n,x,x,x,x
SMILES,GBA mod,ERK AVP inh,HEK293 cAMP ctrl,TSHR ag,FLuc inh,Bst PK mod
CN1CCN(C(=S)c2ccc(N(C)C)cc2)CC1,n,n,n,n,n,n
Cc1cccc(CSC2=NCCN2C(=O)c2ccc(Br)o2)c1,x,n,32µM,u,n,x
O=C(Nc1ccc2c(c1)OCO2)C1CCN(S(=O)(=O)c2cccc3cccnc23)CC1,n,n,n,n,n,6.7
CCC1CCCCN1C(=O)Cn1c(C(=O)OC)cc2sc(Cl)cc21 (stereo not given),x,n,16µM,u,n,n
CC(C)C(C)C,x,n,n,u,x,x
CN(C)C(=O)c1ccc(-c2ccc3ncnc(Nc4ccccc4)c3c2)cc1,x,u,n,n,n[2.29 µM],x
COc1cccc2sc(N)nc12,x,n,n,n,x,x
Cc1cc(NC(=O)c2cccc(F)c2)ncc1NC(=O)c1ccco1,n,n,n,n,15.8µM,x
O=C(N/N=C1/C[C@@H](O)[C@@H](O)[C@@H]2[C@@H]3C(=O)N(c4cccc(Oc5ccccc5)c4)C(=O)[C@H]3CC[C@@H]12)OCc1ccccc1,x,n[11.5 µM],n[11.4 µM],n[11.4 µM],n[11.4 µM],x
N=C1C(c2ccc(Br)cc2)=C(O)C2CCc3ccccc3N12 (stereo not given),n,n,n,u,n,3
CCN1c2ccccc2-c2nc3ccccc3n2C1c1cccnc1 (stereo not given),n,n,32µM,u,n,n
O=C(CSc1nnnn1C1CCCC1)N1CCCc2ccccc21,n,n,u,u,n,n
Cc1c(C(=O)O)c(O)cc2c1C(=O)c1c(O)c([C@@H]3O[C@H](CO)[C@@H](O)[C@H](O)[C@@H]3O)c(O)c(O)c1C2=O,x,x,n,n,n[11.4 µM],x
COc1ccc(C(=O)N2CCN(C(=O)c3ccco3)CC2)cc1,x,n,n,x,n,x
Fc1cccc2sc(Nc3nnc(-c4ccccc4)o3)nc12,n,n,n,n,13µM,n
COc1ccc(-c2csc(N3CCN(C(=O)c4ccco4)CC3)n2)cc1,x,10µM,n,n,n,x
CCOC(=O)C1C(=O)CC(C)(O)C(C(=O)OCC)C1/C=C/c1ccccc1 (stereo not given),x,n,5.01µM,u,n,x
O=C(NCC(c1ccc(F)cc1)N1CCOCC1)c1ccc(Br)o1 (stereo not given),n,n,25.1µM,u,n,n
c1ccc(CCc2cccnc2)nc1,x,n[11.5 µM],n[11.4 µM],n[11.4 µM],n[11.4 µM],x
CC(=O)c1c(C(C)=O)c(C)n(NC(=O)c2cccnc2)c1C,n,u,4µM,u,n,n
Cc1cc(C)nc(SCNC(=O)c2ccc(F)cc2)n1,n,n,n,n,n,n
CCCCCC[C@@H]([C@H](C)O)n1cnc2c(N)ncnc21,x,n,32µM,u,n,x
CC(C)Sc1nc(NCc2ccco2)c2c3c(sc2n1)COC(C)(C)C3,n,n,n,n,n,n
CC(=O)c1c(C)[nH]c(C(=O)OCCCCN2C(=O)c3ccccc3C2=O)c1C,n,12.6µM,n,x,n,n
Cc1ccc(C(=O)COC(=O)c2cnccn2)cc1,x,n,u,u,u,x
C=CCn1c(C(C)NC(=O)C(C)(C)C)nc2ccccc21 (stereo not given),n,n,n,n[11.4 µM],n,n
Cc1ccc(N=Nc2c(O)c3ccccc3[nH]c2=O)c(S(=O)(=O)N(C)C)c1,x,n[11.5 µM],n[11.4 µM],n[11.4 µM],3.2µM,x
COc1ccc(CC[N@+]2(C)COc3cc4oc(=O)cc(C)c4cc3C2)cc1OC,x,n[11.5 µM],n[11.4 µM],n[11.4 µM],n[11.4 µM],x
